Source: PubChem BioAssay AID1159580 (chemical genetic matrix, 2015)
The campaign covered roughly 5,500 compounds. About 2,000 (36%) were called active. Roughly 18% stayed inconclusive and do not appear here. No stated cut-off is given here; in the data, active means normalized growth mostly below about 0.91 (no sharp cut-off); inconclusive means no clear call, values can overlap the other calls; inactive means mostly above about 0.92. Some of the results follow.

Assay: chemical genetic growth profiling, strain panel (AID 1159580);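 further: tested at 20 µM; growth read once vehicle control cultures reached saturation at 30 °C; 1 = growth at the plate median or of vehicle wells; lower values mean less growth of the strain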
Details: S. cerevisiae deletion strains, growth OD
[1] = locus YAL013W, strain DEP1, hits give low values
[2] = locus YMR263W, strain SAP30, hits give low values
[3] = locus YNL153C, strain GIM3, hits give low values

Measured: normalized growth

Cc1ccc(N=Cc2cccs2)cc1Cl
inactive: [1] 1.01 | locus YBR229C, strain ROT2, hits give low values 0.998 | locus YCL061C, strain MRC1, hits give low values 1.03 | locus YDL101C, strain DUN1, hits give low values 1 | locus YDR150W, strain NUM1, hits give low values 0.982 | locus YEL061C, strain CIN8, hits give low values 1 | locus YGR078C, strain PAC10, hits give low values 1 | locus YHR030C, strain SLT2, hits give low values 1.04 | locus YHR087W, strain rtc3, hits give low values 0.999 | locus YJR043C, strain POL32, hits give low values 1.02 | locus YJR075W, strain HOC1, hits give low values 1.01 | locus YKL190W, strain CNB1, hits give low values 0.998 | locus YLR039C, strain RIC1, hits give low values 0.991 | locus YLR058C, strain SHM2 (second series), hits give low values 1.01 | locus YLR085C, strain ARP6, hits give low values 1.05 | locus YLR262C, strain YPT6, hits give low values 1 | locus YML094W, strain GIM5, hits give low values 1 | locus YMR219W, strain ESC1, hits give low values 0.998 | [2] 1 | locus YNL128W, strain TEP1, hits give low values 1 | [3] 1 | locus YNL298W, strain CLA4 (second series), hits give low values 1.04 | locus YNL322C, strain KRE1, hits give low values 1.01 | locus YNR030W, strain Alg12, hits give low values 1.02 | locus YOL006C, strain TOP1, hits give low values 1.06 | locus YPL055C, strain LGE1, hits give low values 1 | locus YPL241C, strain CIN2, hits give low values 1.05 | locus YPR135W, strain CTF4, hits give low values 1.01

O=C(O)CC1CCCc2ccccc2C1O (centres undefined)
inactive: [1] 1.01 | locus YAL040C, strain CLN3, hits give low values 1.09 | locus YCL061C, strain MRC1 (second series), hits give low values 0.999 | locus YDR363W, strain ESC2, hits give low values 1.02 | locus YER002W, strain NOP16, hits give low values 1.01 | [2] 0.997 | [3] 1 | locus YNL175C, strain NOP13, hits give low values 1.01 | locus YNL197C, strain WHI3, hits give low values 1.01 | locus YNL224C, strain SQS1, hits give low values 1.01 | locus YOR083W, strain WHI5 (second series), hits give low values 1.02
